A selection: hits, their analogues and other compounds. The true share with any hit is near 10%.
JMJD2A Tudor – JMJD2A Tudor domain (human) inhibition. AID 504339. 4.4% of 390,000 active. Potency, µM (top dose mostly 114 µM), most hits filed as inhibitors. AlphaScreen JMJD2A-Tudor / H3K4me3 peptide binding; also: nearly all actives have a fitted effect of over 50% in size
BAZ2B inh – blocks human BAZ2B | AlphaScreen BAZ2B-H3K14Ac peptide displacement | Potency, µM (highest dose often 114 µM), most hits filed as inhibitors | 4.4% of 360,000 active | AID 504333; also: nearly all actives have a fitted effect of over 60% in size
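AlphaScreen displacement: compounds (up to 110uM) incubated 30 min at room temperature with a preformed 50 nM BAZ2B/50 nM biotinylated H3K14Ac peptide complex in PBS pH 7.4 with Tween-20. Donor and acceptor beads at 10 ug/mL final added, 20 min light-protected before reading.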
HP1b binding inh – blocks HP1-beta chromodomain binding to methylated histone tails. P83916. AlphaScreen HP1-beta / biotin-H3K9me3 peptide binding. AID 540317. Potency, µM (titrated, usually from 114 µM), most hits filed as inhibitors. 0.56% of 390,000 active; also: nearly all actives have a fitted effect of over 70% in size
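HP1-beta protein (50 nM final) preincubated 30 min at room temperature with biotinylated H3(1-18)K9me3 peptide (50 nM) in PBS pH 7.4, 0.01% Tween-20, then compound added for 30 min. AlphaScreen streptavidin donor/nickel chelate acceptor beads (10 ug/mL final), 30 min dark, luminescence read.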
GLS inh – glutaminase GLS (human) inhibition. O94925. 0.21% of 410,000 active. GLS enzymatic activity, qHTS titration. Potency, µM (doses to about 45.5 µM), actives largely listed as inhibitors
Target sequence (O94925 whole entry, looked up): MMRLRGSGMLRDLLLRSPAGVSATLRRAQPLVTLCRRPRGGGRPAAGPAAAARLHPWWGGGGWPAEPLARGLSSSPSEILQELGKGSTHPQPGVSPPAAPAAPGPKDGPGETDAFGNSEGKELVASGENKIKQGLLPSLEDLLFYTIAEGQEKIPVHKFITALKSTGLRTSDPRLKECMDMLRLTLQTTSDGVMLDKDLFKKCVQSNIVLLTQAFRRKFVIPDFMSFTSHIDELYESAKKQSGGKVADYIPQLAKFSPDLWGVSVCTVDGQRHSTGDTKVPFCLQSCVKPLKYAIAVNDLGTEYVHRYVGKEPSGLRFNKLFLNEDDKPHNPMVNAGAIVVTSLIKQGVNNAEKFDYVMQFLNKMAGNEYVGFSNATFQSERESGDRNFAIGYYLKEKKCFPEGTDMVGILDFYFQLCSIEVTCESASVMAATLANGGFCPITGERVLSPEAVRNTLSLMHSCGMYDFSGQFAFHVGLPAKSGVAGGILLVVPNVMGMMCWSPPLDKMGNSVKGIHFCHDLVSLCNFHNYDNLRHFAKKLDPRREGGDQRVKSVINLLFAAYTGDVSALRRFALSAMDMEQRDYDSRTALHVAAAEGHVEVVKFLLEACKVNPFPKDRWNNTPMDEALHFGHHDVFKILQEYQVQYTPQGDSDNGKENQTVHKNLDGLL
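Assay buffer: 45 mM KH2PO4 pH 8.2, 0.02% Tween-20. hKGA acts on L-glutamine (1 mM solution added); product glutamate is reported by an oxidase/peroxidase Amplex Red coupling, with fluorescence taken at baseline and 30 min.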
G9a inh – inhibitors of human histone lysine methyltransferase G9a; Q96KQ7; G9a H3K9 monomethylation, AlphaScreen, 2 h; Potency, µM (series often up to 102 µM), most hits filed as inhibitors; 8.8% of 350,000 active; also: nearly all actives have a fitted effect of over 75% in size
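Readings reflect AlphaScreen signal from monomethyl-H3K9 antibody detection. HMT at 20 nM; substrate b-H3K9 500 nM; cofactor SAM 20 uM; 2 h RT reaction; compounds tested as titrations in qHTS with 15 min preincubation.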
Each line names hits and unclear results; the compound was inactive in the other large screens. Calls follow the shape of the dose curve; as a rule, active = well fitted curve in the direction sought with a large enough effect; inconclusive = small, poorly fitted or top-dose-only effect, or another doubt; inactive = no such curve, though single readings can be large; an effect the other way counts as inactive or inconclusive.

COc1ccccc1C(=O)NC(=O)CSc1nc(C)cs1	G9a inh 50.1µM
CCCCn1c(N)c(N(CC(C)C)C(=O)C(C)SCc2nc3sc(C)c(C)c3c(=O)[nH]2)c(=O)[nH]c1=O (stereo not given)	G9a inh 35.5µM
CC(=O)Nc1cc(C(=O)N2CCOCC2)ccc1S(=O)(=O)c1ccc(C)cc1	none
COc1ccccc1NC(=O)CN1CCN(CC(=O)Nc2cc(NC(C)=O)ccc2OC)CC1	G9a inh 40µM
CC1CCOC2(O1)C(=O)Nc1ccccc12 (stereo not given)	none
Cc1ccc(-n2c(-c3cc(C)n(C)n3)n[nH]c2=S)cc1	JMJD2A Tudor 7.1µM, G9a inh 7.9µM
COc1ccc(OC)c(CNc2ccc3c(c2)nc(C)n3C)c1	G9a inh 35µM
Cc1ccsc1C(=O)NC1CCCN(Cc2ccc(Cl)cc2)C1 (stereo not given)	JMJD2A Tudor inconclusive (no result: G9a inh)
Cc1onc(-c2c(Cl)cccc2Cl)c1NC(=O)NNc1c(Cl)cncc1Cl	none
Cc1n[nH]c(=O)c2c(NC(=O)CSc3ccc(F)cc3)oc(C)c12	none
COc1ccc(S(=O)(=O)NC(Cc2ccccc2)C(=O)O)cc1 (stereo not given)	none
NNc1nc2sc3c(c2c(=O)[nH]1)CCc1ccccc1-3	JMJD2A Tudor inconclusive, G9a inh inconclusive
Cc1cc(N)c2cc(NC(=O)/C=C/c3ccccc3Cl)ccc2n1	JMJD2A Tudor 63.1µM, BAZ2B inh inconclusive, G9a inh 25.1µM
O=C(C1=C(O)C(=O)N(CCN2CCOCC2)C1c1cccnc1)c1cc2ccccc2o1 (stereo not given)	JMJD2A Tudor inconclusive, BAZ2B inh inconclusive, G9a inh 28.2µM
Cc1cc(C)n2nc(C(=O)OCC(=O)c3cc(C)n(C)c3C)nc2n1	JMJD2A Tudor 56.2µM, BAZ2B inh 50.1µM, GLS inh inconclusive, G9a inh 44.7µM
CN=c1scc(-c2ccc(F)cc2)n1/N=C/c1ccc(O)c(O)c1	JMJD2A Tudor 31.6µM, BAZ2B inh 10µM, HP1b binding inh 39.8µM, G9a inh 4.47µM
O=C(NCCCc1ccccc1)C(=O)NCC1OCCN1S(=O)(=O)c1ccc(F)cc1 (stereo not given)	none
O=C(O)COc1ccc(Br)cc1/C=N\Nc1ccccn1	JMJD2A Tudor inconclusive (no result: G9a inh)
O=C(COC(=O)c1cc2ccccc2cc1O)Nc1ccccc1F	none (no result: BAZ2B inh, G9a inh)
O=C1C(=Cc2cccs2)Oc2ccccc21	none (no result: BAZ2B inh, G9a inh)
COc1cccc2c(=O)c3c(oc12)CCCC3	none (no result: JMJD2A Tudor, BAZ2B inh, HP1b binding inh, G9a inh)
O=[N+]([O-])c1ccc(N2CCCCC2)cc1N1CCOCC1	none
CCCCN1C(=O)NC2NC(=O)NC21 (stereo not given)	JMJD2A Tudor inconclusive, BAZ2B inh 20µM, G9a inh 25µM
COc1cc(OC)cc(-c2nc3nc(C)c(CCC(=O)Nc4ccc(C)c(C)c4)c(C)n3n2)c1	none
Cc1cc(/C=N/n2cnnc2)c(C)n1-c1ccccc1	none
CCc1ccccc1NC(=O)CCc1c(C)nc2cc(-c3ccccc3)nn2c1C	none
Cc1cc(C)c2sc(N3CCN(C(=O)c4ccc(N(C)C)cc4)CC3)nc2c1	JMJD2A Tudor 40µM, BAZ2B inh 20µM, HP1b binding inh inconclusive, G9a inh 22µM
COc1ccc(F)cc1S(=O)(=O)Nc1cccc(-c2ccc(N3CCCCCC3)nn2)c1	none
COc1ccc(-c2nc3ccccc3nc2-c2ccccc2)cc1OC	none
Cc1ccc(C)c(NC(=S)NNc2ccc(F)cc2F)c1	JMJD2A Tudor 32µM, BAZ2B inh 20µM, HP1b binding inh inconclusive, G9a inh 45µM
CSc1nc2ccc(NC(=O)C3=NN(c4ccccc4)C(=O)CC3)cc2s1	JMJD2A Tudor inconclusive, G9a inh 44.7µM
COc1ccc(-c2nc(=S)[nH][nH]2)cc1OC	JMJD2A Tudor 2.8µM, BAZ2B inh 56µM, HP1b binding inh inconclusive, G9a inh 0.56µM
O=C(NCc1ccco1)c1cnn2c1NC(c1ccc(Br)cc1)CC2C(F)(F)F (stereo not given)	JMJD2A Tudor inconclusive, BAZ2B inh inconclusive, HP1b binding inh inconclusive, GLS inh inconclusive, G9a inh 50µM
COc1ccc2nc(/N=C\N(C)C)sc2c1	BAZ2B inh 56µM, HP1b binding inh inconclusive, G9a inh inconclusive
CCOc1cc(/C=N/Nc2ccccc2Cl)ccc1OCC(=O)O	BAZ2B inh inconclusive, HP1b binding inh inconclusive, GLS inh inconclusive, G9a inh 10µM
CC1CN(C(=O)COc2ccc3c(-c4ccccc4)cc(=O)oc3c2)CC(C)O1 (stereo not given)	none
Cc1cccc(NC(=O)c2c(NC(=O)c3ccccc3)sc3c2CCC3)c1	none
CN(Cc1ccccc1)C(=O)c1csc([C@@H]2C[C@H](O)[C@@H](CO)O2)n1	none (no result: JMJD2A Tudor, BAZ2B inh, HP1b binding inh, G9a inh)
O=C1NN(c2ccc(F)cc2)C(=O)/C1=C/c1cccs1	G9a inh 45µM
O=C(NCC(=O)N1CCCC1)NN=Cc1ccccc1O	none (no result: JMJD2A Tudor, BAZ2B inh, HP1b binding inh, G9a inh)
O=C(Nc1cccc2ncccc12)c1ccccc1F	none
CCOC(=O)C1Cc2cc3c(cc2C1=O)CC(C(=O)OCC)C3=O (stereo not given)	G9a inh 35.5µM (no result: JMJD2A Tudor, HP1b binding inh, GLS inh)
Clc1ccc(OCCOCCOc2cccc3cccnc23)c(Br)c1	none
Cc1ccc(/C=N/N(C)C2=NS(=O)(=O)c3ccccc32)o1	G9a inh 39.8µM (no result: JMJD2A Tudor, HP1b binding inh, GLS inh)
Cc1ccc(-n2nc3c(c2NC(=O)c2ccco2)CS(=O)(=O)C3)c(C)c1	none
C/C(=N\NC(=O)c1cccs1)c1cccnc1	JMJD2A Tudor 17.8µM, GLS inh inconclusive (no result: BAZ2B inh)
O=C(CSc1nnc(-c2ccccc2)c(-c2ccccc2)n1)NCCc1ccccc1	JMJD2A Tudor inconclusive, BAZ2B inh inconclusive, G9a inh inconclusive
Cc1ccsc1-c1n[nH]c(=S)n1CC(C)C	JMJD2A Tudor 8.91µM, G9a inh inconclusive
COc1ccccc1NC(=O)c1c(NCc2ccc(OC)c(OC)c2OC)sc2c1CCCC2	JMJD2A Tudor inconclusive, G9a inh inconclusive
O=C(C1=C(O)C(=O)N(CCN2CCOCC2)C1c1cccs1)c1cc2ccccc2o1 (stereo not given)	none (no result: BAZ2B inh, G9a inh)
O=C(CN1CCN(c2ccccc2O)CC1)Nc1ccc2c(c1)CCC2	JMJD2A Tudor inconclusive, G9a inh 70.8µM
CN(Cc1ccccc1)C1=CC(=[N+]2CCCCC2)CC(C)(C)C1	BAZ2B inh inconclusive, G9a inh 32µM

Assay outcomes from PubChem.
